Screens (PubChem BioAssay)
Peg3 prom inh = Peg3 promoter-driven luciferase inhibitors, primary screen, cell-based, HeLa, luciferase luminescence; HeLa PEG-Prom luciferase reporter, overnight; inhibition, % at 20 µM; 360,000 tested, 1.7% active; AID 588405, 2011;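 active = inhibition of at least 50% at 20 µM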
MITF TRPM1 inh = inhibitors of MITF-dependent TRPM1 promoter reporter, primary screen, cell-based, SK-MEL-5, single point, luciferase; inhibition, % at 12.5 µM; SK-MEL-5 TRPM1 promoter luciferase, 24 h; 330,000 tested, 0.83% active; AID 488899, 2010;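 active = mean inhibition across replicates of 60% or more, whatever share of single replicates reaches that level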
KKLEB tox = cytotoxicity in KKLEB CF airway cells, primary screen, cytotoxicity control for CF NF-kB inhibitor project, cell-based, uHTS, fluorescence assay plates; KKLEB CF airway cells viability, ATPlite luminescence, overnight; active compounds read low; cells stimulated with P. aeruginosa culture filtrate; activity change (cytotoxicity), % at 5 µM; 360,000 tested, 0.36% active;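 active = corrected activity change at or below -50% at 5 µM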
HIF-2a inh = HIF-2a reporter inhibitors, primary screen, luminescence, 786-0 RCC cells | 786-0 RCC cells HIF-2a reporter, luciferase luminescence, overnight | inhibition, % at 18.8 µM | 360,000 tested, 0.72% active | AID 624352, 2012;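 active = inhibition of the luminescence signal of 40% or more relative to plate controls, in a single-dose primary screen at 18.75 µM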
Shn3 3UTR inh = reduction of Shn3 3'UTR firefly luciferase signal, primary screen, Schnurri-3 inhibitor project, cell-based, Clone20 osteoblasts, set 2; Clone20 osteoblast Shn3 3'UTR firefly luciferase, 24 h; inhibition, % at 12.5 µM; 360,000 tested, 0.52% active; AID 588674, 2011;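 active = mean inhibition of at least 75% with every replicate also reaching 75%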;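 also: 0% = median of neutral control wells and 100% = pilot-screen positive control compound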
CF NFkB inh = inhibitors of PAF-induced NF-kB signaling, primary screen, cell-based, GFP fluorescence, uHTS. KKLEB NF-kB-GFP reporter, GFP fluorescence overnight. 360,000 tested, 0.86% active. inhibition, % at 5 µM;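 active = at least 50% inhibition at 5 µM, scaled per plate between neutral and stimulator controls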;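 also: PAF is a Pseudomonas aeruginosa culture filtrate used as stimulus; plate controls were PAF-stimulated DMSO wells for no effect and unstimulated DMSO wells for full effect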
* hit, by the source's call; . = no result shown; ! = not confirmed by another sample. An excerpt weighted towards active compounds, which were near 2.8% of everything screened.

SMILES	Peg3 prom inh	MITF TRPM1 inh	KKLEB tox	HIF-2a inh	Shn3 3UTR inh	CF NFkB inh
Cc1cccc(NC(=S)N/N=C/c2ccc([N+](=O)[O-])s2)c1	4.0	51.2	15.7	-56.1	73.2	-13.8
CCn1c(Oc2ccccc2)nc2c1c(=O)n(C)c(=O)n2C	9.6	-3.3	-3.2	26.1	17.3	32.7
CCCCN1C(=O)C(=O)N(CC(=O)c2cc(C)n(C3CC3)c2C)C1=O	-139.2	-31.0	-14.7	-89.1	-17.0	2.3
OCCNc1ncnc2c1c(-c1ccccc1)c(-c1ccccc1)n2Cc1ccco1	6.7	9.6	-4.0	21.3	5.8	17.2
CCC(C)Sc1cccc(-c2nc3ccc(Cl)cn3c2NCc2ccccc2)c1 (configuration not stated)	-34.0	-27.5	-2.0	-124.2	24.6	10.3
CCOC(=O)C1=C(COC(=O)COc2ccccc2C#N)NC(=O)NC1C (configuration not stated)	-3.3	12.3	-4.3	-4.8	-6.1	1.1
O=c1cc[nH]c2ccc(Cl)cc12	7.2	.	-23.3	0.1	-92.3	-7.4
CC1(C)NC(=O)N(CC(=O)Nc2ccc(-n3cnnn3)cc2)C1=O	-8.3	0.4	-10.7	10.7	7.0	-5.3
CCc1nc(Nc2ccc3c(c2)OCCO3)c2oc3ccccc3c2n1	69.2*	-8.7	-7.7	-79.5	-1.6	-18.0
COc1ccc(/C=N/NS(=O)(=O)c2ccc(C)cc2)cc1OC(=O)c1ccccc1	-10.9	-5.7	8.7	-67.9	-17.1	-7.4
Cc1cc(C)c2nc(NNC(=O)c3cc(-c4cccs4)nc4ccccc34)sc2c1	51.7*	29.2	-3.5	2.0	0.7	11.7
C=CCn1c(SCc2ccc(C(=O)Nc3nccs3)cc2)nnc1-c1ccc(C)c(Cl)c1	51.9*	19.2	-4.8	-46.0	74.8	22.6
O=c1[nH]c(-c2ccccn2)nc2sc(-c3ccccc3)cc12	95.6*	35.8	7.5	-160.9	79.7	19.1
CC(C)[C@H]1CN=C2N(C[C@H](C)NC(=O)CCC3CCCCC3)[C@H](Cc3ccc(O)cc3)CN21	-8.8	-10.4	-27.8	-12.5	5.1	-8.7
CCCCCCCCCCCCCCCC[n+]1cccc2ccccc21	104.1*	103.2*	-67.8*	93.8*	92.0*	65.6*
CN1CCN(S(=O)(=O)c2ccc3c(c2)NC(=O)C2CCCN32)CC1 (configuration not stated)	11.3	9.4	-3.9	5.0	8.5	-3.0
COc1ccc(Oc2ccc(/C=C/C(=O)c3cccc(OC)c3)cc2[N+](=O)[O-])cc1	113.8*	1.4	1.0	34.3	-4.9	-27.7
Clc1ccc(CSc2nnc(-c3ccc4c(c3)OCO4)o2)cc1	-65.0	-3.1	7.9	-169.5	-14.9	-11.1
CCC(C(=O)OCC(=O)N(C)c1c(N)n(Cc2ccccc2)c(=O)[nH]c1=O)c1ccccc1 (configuration not stated)	-7.9	-6.3	13.1	5.3	-16.8	-18.9
CSC1=NC(=O)/C(=C\c2cccc3ccccc23)S1	56.5*	10.7	-2.4	-28.2	15.6	-9.4
CCOc1ccc2nc(N(CCCN(C)C)C(=O)c3ccc(S(=O)(=O)N4CCc5ccccc5C4)cc3)sc2c1	27.8	73.5*	-27.7	12.1	25.7	-6.9
COc1ccccc1C(=O)NC(=Nc1nc2ccccc2o1)NC(=O)c1ccccc1OC	86.1*!	15.0	-0.4	-10.6	6.0	-56.5
Cc1ccc(C)c(S(=O)(=O)Nc2ccc(-n3cnnn3)cc2)c1	11.1	-13.9	-21.5	14.1	82.7*	9.1
CCOC(=O)C1CCN(C(=O)COC(=O)Cc2ccc(Cl)cc2)CC1	-3.1	-17.9	7.3	2.4	-14.8	18.5
